Common to all, as to design: scale not given: direction of the effect not stated beside the values
Test [1] concerns the target Protein translocase subunit SecA (Escherichia coli (strain K12)) (UniProt P10408). Put plainly: Assay to Identify E. coli SecA ATPase Inhibitors. The format is functional. As to conditions: 30 µM.
Test [2] concerns the target T1, Ubiquitin-activating enzyme e1, putative (Leishmania donovani (strain BPK282A1)) (UniProt E9BSI1).
T1 sequence (whole entry): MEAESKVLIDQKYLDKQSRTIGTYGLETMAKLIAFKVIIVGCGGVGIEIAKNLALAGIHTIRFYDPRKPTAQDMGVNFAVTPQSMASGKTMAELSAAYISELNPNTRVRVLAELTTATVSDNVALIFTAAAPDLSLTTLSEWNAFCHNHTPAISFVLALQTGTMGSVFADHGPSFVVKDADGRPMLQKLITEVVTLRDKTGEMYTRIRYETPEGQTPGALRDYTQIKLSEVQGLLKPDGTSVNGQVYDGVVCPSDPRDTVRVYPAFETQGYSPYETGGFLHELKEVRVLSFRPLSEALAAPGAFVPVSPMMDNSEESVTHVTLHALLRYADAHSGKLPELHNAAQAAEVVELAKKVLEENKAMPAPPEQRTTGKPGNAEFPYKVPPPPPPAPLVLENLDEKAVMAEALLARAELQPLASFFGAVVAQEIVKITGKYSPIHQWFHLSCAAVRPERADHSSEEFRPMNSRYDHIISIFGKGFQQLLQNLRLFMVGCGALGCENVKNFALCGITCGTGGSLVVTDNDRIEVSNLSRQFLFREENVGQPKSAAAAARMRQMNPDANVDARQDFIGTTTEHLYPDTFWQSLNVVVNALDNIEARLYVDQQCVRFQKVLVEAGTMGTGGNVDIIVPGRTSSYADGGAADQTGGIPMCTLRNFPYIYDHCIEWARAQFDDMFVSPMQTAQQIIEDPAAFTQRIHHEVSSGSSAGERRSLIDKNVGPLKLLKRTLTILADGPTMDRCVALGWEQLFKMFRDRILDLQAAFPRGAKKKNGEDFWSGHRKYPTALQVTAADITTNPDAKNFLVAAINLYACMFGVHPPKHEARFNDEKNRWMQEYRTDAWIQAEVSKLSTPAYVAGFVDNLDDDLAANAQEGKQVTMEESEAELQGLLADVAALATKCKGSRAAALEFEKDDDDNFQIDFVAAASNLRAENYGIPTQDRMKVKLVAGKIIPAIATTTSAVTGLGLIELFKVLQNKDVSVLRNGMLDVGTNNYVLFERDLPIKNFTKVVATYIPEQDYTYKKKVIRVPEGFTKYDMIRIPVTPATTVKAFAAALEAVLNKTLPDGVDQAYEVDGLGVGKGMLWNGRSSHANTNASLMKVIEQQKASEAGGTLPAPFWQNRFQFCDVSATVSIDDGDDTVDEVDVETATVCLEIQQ
The test is described as follows: Leishmania donovani Ubiquitin Activating Enzyme (LdE1). The format is functional. As to conditions: 30 µM.

In test [3] the target is AMP-activated protein kinase, AMPK (Homo sapiens) (UniProt P54646+O43741+P54619+Q9UGJ0+Q9Y478+Q13131+Q9UGI9). The test is described as follows: AMP-dependent Kinase enzyme assay. An in vitro enzyme assay that detects ADP turnover that is directly proportional to AMPK activity. This uses naive AMPK that is activated during the assay with MK-8722. The format is functional. The conditions noted are these: 30 µM.

The target in test [4] is Sialic acid-binding Ig-like lectin 9 (Homo sapiens) (UniProt Q9Y336). Put plainly: Hs-Siglec9 ALPHAscreen SOP 20170721. As to conditions: 10 µM.
In test [5] the test system is Trypanosoma cruzi. The test is described as follows: Trypanosoma cruzi phosphomannomutase and mannose-1-phosphate guanylyltransferase assay. The conditions noted are these: 10 µM. Type of test: functional.
For test [6], the target named is T2, Arginase-2, mitochondrial (Homo sapiens) (UniProt P78540).
T2 sequence (whole entry): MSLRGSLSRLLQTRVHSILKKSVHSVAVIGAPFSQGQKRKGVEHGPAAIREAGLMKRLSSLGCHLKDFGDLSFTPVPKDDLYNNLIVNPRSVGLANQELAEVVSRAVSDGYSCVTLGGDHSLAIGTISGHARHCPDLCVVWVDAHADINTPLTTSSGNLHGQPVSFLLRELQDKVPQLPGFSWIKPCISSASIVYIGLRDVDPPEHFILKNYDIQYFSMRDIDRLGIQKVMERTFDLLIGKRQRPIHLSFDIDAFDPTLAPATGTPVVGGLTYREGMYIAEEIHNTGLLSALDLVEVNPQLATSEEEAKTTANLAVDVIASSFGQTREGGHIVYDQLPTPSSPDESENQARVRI
Put plainly: in vitro enzyme assay to detect the production of urea directly proportional to the activity of Arginase II. Further: in the data most compounds retested in dose-response had high values. Type of test: functional. The conditions noted are these: 33.3 µM.

The target of test [7] is T3, Proteasome subunit beta (Trypanosoma cruzi) (UniProt O96673).
T3 sequence (whole entry): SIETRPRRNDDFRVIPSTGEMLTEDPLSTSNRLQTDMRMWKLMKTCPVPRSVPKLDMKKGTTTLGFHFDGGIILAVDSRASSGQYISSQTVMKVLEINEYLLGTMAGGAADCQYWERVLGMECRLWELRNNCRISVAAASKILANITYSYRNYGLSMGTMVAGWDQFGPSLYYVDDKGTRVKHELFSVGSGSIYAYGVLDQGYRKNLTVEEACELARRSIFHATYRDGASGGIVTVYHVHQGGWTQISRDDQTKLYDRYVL
The test is described as follows: Trypanosoma cruzi proteasome chymotrypsin-like activity (TcProtChymo) assay. Further: in the data most compounds retested in dose-response had high values. Type of test: functional. The conditions noted are these: 9.37 µM.

The species entered for test [8] is Homo sapiens. The test is described as follows: To identify inhibition of the IFN signalling (Jak-Stat) pathway via expression of an eGFP reporter gene under the control of an IFN-stimulated response element (ISRE) containing MxA promoter. Type of test: functional. As to conditions: 30 µM. For orientation: In a reporter assay the amount or activity of a reporter protein is the signal.

The target of test [9] is T4, Tyrosyl-tRNA synthetase, putative (Trypanosoma cruzi (strain CL Brener)) (UniProt Q4DSP6).
T4 sequence (whole entry): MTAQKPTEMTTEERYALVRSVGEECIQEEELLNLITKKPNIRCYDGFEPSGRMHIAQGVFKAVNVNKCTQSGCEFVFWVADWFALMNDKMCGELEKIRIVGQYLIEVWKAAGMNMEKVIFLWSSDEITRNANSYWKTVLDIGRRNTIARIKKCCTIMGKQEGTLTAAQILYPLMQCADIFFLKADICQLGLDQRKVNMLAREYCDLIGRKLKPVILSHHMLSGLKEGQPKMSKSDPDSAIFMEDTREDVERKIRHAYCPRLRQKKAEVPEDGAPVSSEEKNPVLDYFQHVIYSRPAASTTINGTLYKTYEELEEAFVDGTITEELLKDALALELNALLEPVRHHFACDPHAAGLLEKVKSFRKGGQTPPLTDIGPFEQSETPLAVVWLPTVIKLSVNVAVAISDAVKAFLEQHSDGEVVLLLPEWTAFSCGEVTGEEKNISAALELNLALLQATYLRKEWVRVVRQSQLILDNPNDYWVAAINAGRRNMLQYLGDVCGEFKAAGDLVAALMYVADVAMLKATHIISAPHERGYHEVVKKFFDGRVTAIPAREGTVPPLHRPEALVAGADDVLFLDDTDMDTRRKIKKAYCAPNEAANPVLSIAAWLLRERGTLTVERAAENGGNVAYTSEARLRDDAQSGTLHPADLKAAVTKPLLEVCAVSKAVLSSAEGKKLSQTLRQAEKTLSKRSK
Put plainly: Trypanosoma cruzi tyrosyl tRNA synthetase (TcYRS) _High Tyrosine SOP. Further: in the data most compounds retested in dose-response had high values. The format is functional. The conditions noted are these: 30 µM.

The target of test [10] is T4, Tyrosyl-tRNA synthetase, putative (Trypanosoma cruzi (strain CL Brener)). The test is described as follows: Trypanosoma cruzi tyrosyl tRNA synthetase (TcYRS) SOP. The format is functional. As to conditions: 30 µM.
Test [11] concerns the target Chromo domain-containing protein 1 (Saccharomyces cerevisiae (strain ATCC 204508 / S288c) (Baker's yeast)) (UniProt P32657). The test is described as follows: ScCHD-1 Enzyme Inhibition Assay. Further: in the data most compounds retested in dose-response had high values. As to conditions: 30 µM. The format is functional.

For some of these results: Results with a measured potency or affinity are listed apart.

11 compounds from ChEMBL document CHEMBL3988442, “University of Dundee, Small-Polar-MMV Screening Library” (2021) can be followed below.

Sialic acid-binding Ig-like lectin 9 (Homo sapiens), sequence (Q9Y336 whole entry): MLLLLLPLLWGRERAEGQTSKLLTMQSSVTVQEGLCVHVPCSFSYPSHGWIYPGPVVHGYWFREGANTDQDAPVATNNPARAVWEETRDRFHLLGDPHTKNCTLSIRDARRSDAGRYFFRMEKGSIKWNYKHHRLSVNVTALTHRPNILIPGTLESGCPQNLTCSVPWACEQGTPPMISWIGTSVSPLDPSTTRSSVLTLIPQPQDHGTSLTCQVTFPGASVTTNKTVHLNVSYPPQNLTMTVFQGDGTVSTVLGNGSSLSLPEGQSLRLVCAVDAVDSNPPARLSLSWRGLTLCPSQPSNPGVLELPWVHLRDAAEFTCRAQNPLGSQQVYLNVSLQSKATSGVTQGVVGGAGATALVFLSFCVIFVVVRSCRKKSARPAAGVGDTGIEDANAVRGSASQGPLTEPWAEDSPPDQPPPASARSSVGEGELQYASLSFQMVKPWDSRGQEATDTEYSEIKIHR
Chromo domain-containing protein 1 (Saccharomyces cerevisiae (strain ATCC 204508 / S288c) (Baker's yeast)), sequence (P32657 whole entry, the tested form may be a part): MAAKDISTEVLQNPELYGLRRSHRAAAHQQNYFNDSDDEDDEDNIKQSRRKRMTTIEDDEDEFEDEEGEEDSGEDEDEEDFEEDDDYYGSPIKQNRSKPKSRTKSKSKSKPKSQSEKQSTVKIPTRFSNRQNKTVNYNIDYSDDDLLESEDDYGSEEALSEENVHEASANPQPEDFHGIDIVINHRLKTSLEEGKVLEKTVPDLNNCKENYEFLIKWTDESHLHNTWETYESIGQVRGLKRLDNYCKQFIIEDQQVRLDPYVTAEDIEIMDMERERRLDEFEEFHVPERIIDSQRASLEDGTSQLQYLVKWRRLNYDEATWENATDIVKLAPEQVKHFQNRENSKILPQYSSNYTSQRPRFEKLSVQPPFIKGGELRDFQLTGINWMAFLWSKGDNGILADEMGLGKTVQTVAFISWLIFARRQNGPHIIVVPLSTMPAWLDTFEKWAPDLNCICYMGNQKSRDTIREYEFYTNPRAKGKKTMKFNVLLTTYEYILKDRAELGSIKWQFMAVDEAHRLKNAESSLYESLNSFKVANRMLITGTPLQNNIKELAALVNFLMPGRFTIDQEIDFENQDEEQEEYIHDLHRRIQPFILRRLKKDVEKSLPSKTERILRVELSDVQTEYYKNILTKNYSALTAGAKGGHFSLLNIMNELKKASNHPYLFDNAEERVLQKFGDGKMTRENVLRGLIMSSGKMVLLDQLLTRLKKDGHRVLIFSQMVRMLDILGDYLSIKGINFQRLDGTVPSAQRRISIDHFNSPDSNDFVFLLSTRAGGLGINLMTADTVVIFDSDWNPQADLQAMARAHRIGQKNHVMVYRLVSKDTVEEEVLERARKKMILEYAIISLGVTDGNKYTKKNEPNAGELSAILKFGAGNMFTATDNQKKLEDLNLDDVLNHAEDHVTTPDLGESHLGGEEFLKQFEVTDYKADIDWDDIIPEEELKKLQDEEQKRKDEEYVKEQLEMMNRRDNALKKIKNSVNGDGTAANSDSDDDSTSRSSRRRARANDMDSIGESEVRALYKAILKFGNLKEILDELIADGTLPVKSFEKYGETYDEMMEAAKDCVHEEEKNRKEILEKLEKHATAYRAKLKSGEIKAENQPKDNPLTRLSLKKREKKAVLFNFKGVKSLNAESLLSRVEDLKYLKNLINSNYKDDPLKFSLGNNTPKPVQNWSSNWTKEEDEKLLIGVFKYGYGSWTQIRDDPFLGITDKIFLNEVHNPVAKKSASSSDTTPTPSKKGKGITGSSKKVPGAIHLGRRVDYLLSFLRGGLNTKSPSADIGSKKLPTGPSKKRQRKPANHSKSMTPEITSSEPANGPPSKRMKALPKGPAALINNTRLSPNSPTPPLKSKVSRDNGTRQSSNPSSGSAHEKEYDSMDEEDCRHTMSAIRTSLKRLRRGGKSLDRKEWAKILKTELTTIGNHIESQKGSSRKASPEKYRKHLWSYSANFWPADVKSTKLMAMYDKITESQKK
Protein translocase subunit SecA (Escherichia coli (strain K12)), sequence (P10408 whole entry): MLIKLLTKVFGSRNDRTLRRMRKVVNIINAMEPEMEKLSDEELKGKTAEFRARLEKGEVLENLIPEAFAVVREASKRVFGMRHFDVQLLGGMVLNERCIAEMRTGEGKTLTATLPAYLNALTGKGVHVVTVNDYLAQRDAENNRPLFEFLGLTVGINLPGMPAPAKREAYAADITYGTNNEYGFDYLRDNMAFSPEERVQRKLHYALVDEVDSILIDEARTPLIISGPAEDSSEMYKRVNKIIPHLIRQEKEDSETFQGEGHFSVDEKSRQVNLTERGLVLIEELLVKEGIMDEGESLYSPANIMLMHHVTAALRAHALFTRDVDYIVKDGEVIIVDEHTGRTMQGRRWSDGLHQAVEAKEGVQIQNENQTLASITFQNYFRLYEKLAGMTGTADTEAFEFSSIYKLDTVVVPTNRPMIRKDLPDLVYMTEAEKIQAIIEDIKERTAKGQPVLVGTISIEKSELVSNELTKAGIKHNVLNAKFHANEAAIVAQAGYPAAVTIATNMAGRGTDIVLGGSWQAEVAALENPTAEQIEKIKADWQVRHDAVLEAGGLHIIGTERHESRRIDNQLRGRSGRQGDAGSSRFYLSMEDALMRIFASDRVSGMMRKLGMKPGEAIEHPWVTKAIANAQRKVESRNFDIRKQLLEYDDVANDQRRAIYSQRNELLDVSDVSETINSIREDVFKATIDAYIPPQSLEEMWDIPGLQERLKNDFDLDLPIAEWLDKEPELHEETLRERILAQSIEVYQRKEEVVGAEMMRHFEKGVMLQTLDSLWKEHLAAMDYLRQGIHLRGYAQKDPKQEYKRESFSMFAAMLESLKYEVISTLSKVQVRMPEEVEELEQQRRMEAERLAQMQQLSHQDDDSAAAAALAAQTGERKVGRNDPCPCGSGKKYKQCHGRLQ

In the case of `c1cnnc(N2CCCC2CNc2nc3ccccc3o2)c1` (stereo unspecified), the Percent Effect is -5.3% in [1]; 11.4% in test [2]; 3.62% in test [3]; 9.59% in test [4]; 1.33% in [5]; 4.95% in test [6]. Further, the Percent Effect in [7] was 11.5%; in test [8], 11.9%; in [9] it was 0%; in test [10] it was 20.2%; in test [11], -16%.

Take `CCN1C(=O)CCC12CCCN(Cc1nccs1)CC2` (stereo unspecified): the Percent Effect in test [1] is -5.45%; in [2], 8%; in [3] it was 11.7%; in [4], 0.513%; in test [5] it was 2.56%; in test [6], -0.699%. Moreover, the Percent Effect is 8.37% in test [7]; 9.53% in test [8]; 7.45% in [9]; 16.7% in test [10]; -1.64% in test [11].

In the case of `Cc1nc2c(c(N3CC=CC3)n1)CCN(Cc1ccoc1)CC2`, the Percent Effect was -7.04% in test [1]; 5.2% in test [2]; 2.16% in test [3]; 4.88% in test [4]; -1.87% in test [5]; 1.38% in test [6]. Also, the Percent Effect in test [7] is 9.65%; in test [8], -16.9%; in test [9], 3.23%; in [10], 8.64%; in [11], 1.68%.

Turning to `Cc1cnn(CC2CN(c3ncnc4ccsc34)CCO2)c1` (stereo unspecified), the Percent Effect in test [1] was -2.74%; in test [2], 2.7%; in [3], 4.84%; in test [4], -10%; in [5], 6.05%; in test [6] it was -2.5%. Further, the Percent Effect in test [7] was 19.7%; in [8], 75.7%; in test [9] it was 11.9%; in test [10] it was 15.8%; in test [11], -0.587%.

With `CCOCCCNC(=O)c1cc(C(C)C)nc(N2CCCCCC2)n1`, the Percent Effect in test [1] is 0.305%; in test [2], -12%; in [3] it was 4.38%; in test [4] it was -7.72%; in [5] it was -5.5%; in [6], -16%. The Percent Effect in test [7] was 16.3%; in test [8], 17%; in test [9], 10.6%; in test [10], 12.8%; in test [11], -11.2%.

In the case of `CC(C)NC(=O)Cn1cc(-c2ccccc2)cn1`, the Percent Effect in [1] was -1.92%; in test [2], 6.33%; in test [3], 6.33%; in test [4], -0.321%; in test [5], 2.15%; in [6], 3.23%. Moreover, the Percent Effect in test [7] was 13.7%; in test [8], -2.22%; in test [9] it was 4.17%; in test [10], 10.1%; in test [11], 1.99%.

Consider `Cc1noc(CCCC(=O)NC(C)c2cccnc2)n1` (stereo unspecified), for which the Percent Effect was 0.699% in [1]; 13.2% in test [2]; 0.237% in [3]; 0.605% in [4]; -5.83% in test [5]; 5.75% in test [6]. For the same compound, the Percent Effect in test [7] is 8.86%; in test [8], 21.4%; in [9] it was 8.33%; in [10], 12.2%; in test [11], -6.49%.

With `CCN(Cc1ccc2c(c1)OCCO2)C(=O)NCc1cc[nH]n1`, the Percent Effect was -2.19% in test [1]; 15.6% in test [2]; 1.3% in test [3]; 2.08% in [4]; -2.06% in test [5]; 1.47% in test [6]. The Percent Effect in test [7] was 7.03%; in test [8], -7.15%; in test [9], 5.71%; in test [10], 11.8%; in test [11], -19.3%.

As for `Cc1ccccc1CS(=O)(=O)NCCCN1CCCCC1`, the Percent Effect in test [1] is -6.3%; in test [2], 5.33%; in test [3] it was 6.44%; in [4], 24.2%; in [5], 0.292%; in [6] it was 2.6%. Besides, the Percent Effect in test [7] is 6.63%; in test [8] it was 7.26%; in [9], 1.64%; in test [10], 3.7%; in [11], -2.2%.

In the case of `CCOCC(=O)NC1(c2cccc(Br)c2)CC1`, the Percent Effect in [1] is -8.13%; in test [2], 0%; in test [3], 0.838%; in [4], 9.79%; in test [5] it was -3.67%; in test [6] it was -2.38%. In addition, the Percent Effect in test [7] is 7.76%; in test [8], 13.1%; in [9] it was -1.59%; in test [10] it was -2.44%; in [11] it was -3.38%.

Turning to `CC(C)(O)CN1CCN(C(=O)c2cc3ccccc3c(=O)[nH]2)CC1`, the Percent Effect was 0.132% in [1]; 2.63% in [2]; 5.98% in [3]; -1.12% in test [4]; -3.6% in test [5]; -2.37% in test [6]. The Percent Effect was 7.57% in test [7]; -8.77% in test [8]; 7.45% in test [9]; 13% in test [10]; -5.58% in [11].
